Results published in PubChem BioAssay AID1671192 (National Center for Advancing Translational Sciences (NCATS), 2021).
Records with an inconclusive call do not appear. Calls of active or inactive are those of the source. Calls follow the shape of the dose curve; as a rule, active = well fitted curve in the direction sought with a large enough effect; inconclusive = small, poorly fitted or top-dose-only effect, or another doubt; inactive = no such curve, though single readings can be large or run the other way.

target: Polyunsaturated fatty acid lipoxygenase ALOX15 (Homo sapiens) (UniProt P16050); assay: Counterscreen qHTS for inhibitors of human arachidonate 12S-lipoxygenase (ALOX12): ALOX15 Assay; conditions: purified ALOX15 enzyme activity; series mostly up to 110 µM
Excerpt: Assay Provider: Theodore R. Holman Ph.D.
University of California, Santa Cruz, California
Human lipoxygenase 12hLO is a member of the closely related lipoxygenase family of enzymes which catalyze the site-specific oxidation of arachidonic acid to various hormone precursor molecules and as such is a candidate for drug development in a variety of disease areas, such as cancer and inflammation. Inhibition of 12hLO activity was screened by utilizing arachidonic acid as a substrate. The extent of hydroperoxide product formation was measured by a secondary chromogenic reaction in which xylenol orange (XO, Sigma-Aldrich, cat. number 39,818-7) reacts with the ferric ions produced from the reaction between the hydroperoxide and ferrous ions. The Fe (III)-XO complex is characterized with red-shifted absorbance at 560 nm. A purified preparation of human 12hLO was supplied by Dr. Holman laboratory, University of California, Santa Cruz.
An assay against arachidonate 15-lipoxygenase (ALOX15) was developed to assess selective inhibition against ALOX12. Desired compounds would show potent inhibition against ALOX12 and minimal to no inhibition against ALOX15.
SEQUENCE No. (e.g., 1, 2, 3, etc.); PARAMETER (e.g., Cells, Incubation, Reagent, etc.); VALUE; DESCRIPTION
1; Enzyme; 3 uL; 40 nM ALOX15 (15hLO-1) enzyme solution dispensed in 1536-well Greiner black, clear bottom plates.
2; Compound; 23 nL; compounds and controls were added.
3; Incubate; 15 min; room temperature.
4; Substrate; 1 uL; 50 uM arachidonic acid (final concentration).
5; Incubate; 30 min; room temperature.
6; Reagent; 4 uL; Fe-XO solution was added to each well.
8; Incubation; 30 min; room temperature
9; Detector; absorbance; Read 1 at 405 nm absorbance using ViewLux (PerkinElmer) CCD imager.
10; Detector; absorbance; Read 2 at 573 nm absorbance using ViewLux (PerkinElmer) CCD imager.
NOTES (numbers refer to sequence above)
1; 40 nM ALOX15 (final concentration) in buffer solution (25 mM Hepes, 0.01% Triton X-100, pH 7.5) was dispensed in columns 1, 2, 5 - 48. Column 1 is neutral (100% activity). Buffer only was dispensed in columns 3 and 4 as no enzyme negative controls. The plates were covered with metal lids with gas-exchange holes.
2; Compounds were pin transferred via a Kalypsys Pin Tool (Wako USA) in column 5 - 48. Control compound was transferred in column 2, titration of nordihydroguaiaretic acid (NDGA, Sigma-Aldrich, N5023) with top concentration of 10 mM in DMSO then 1:2 dilution in duplicate. Dilution factor of 23 nL into 4 uL final assay volume.
3; Covered assay plates were incubated for 15 min at room temperature.
4; Substrate was added to start the reaction; 50 uM arachidonic acid (Sigma-Aldrich, St. Louis, MO) was dispensed throughout the plate.
6; Chromogenic detection reagent solution (divalent iron/xylenol orange, Fe-XO) was added to each well: 200 uM xylenol orange, 300 uM ferrous ammonium sulfate prepared freshly in 50 mM sulfuric acid.
9, 10; Two absorbance readouts were obtained at 405 nm and at 573 nm using a ViewLux high-throughput CCD plate imager (PerkinElmer). The 573 to 405 (Read 2 / Read 1) absorbance ratio was used to compute reaction progress.

Polyunsaturated fatty acid lipoxygenase ALOX15 (Homo sapiens), sequence (P16050 whole entry, looked up): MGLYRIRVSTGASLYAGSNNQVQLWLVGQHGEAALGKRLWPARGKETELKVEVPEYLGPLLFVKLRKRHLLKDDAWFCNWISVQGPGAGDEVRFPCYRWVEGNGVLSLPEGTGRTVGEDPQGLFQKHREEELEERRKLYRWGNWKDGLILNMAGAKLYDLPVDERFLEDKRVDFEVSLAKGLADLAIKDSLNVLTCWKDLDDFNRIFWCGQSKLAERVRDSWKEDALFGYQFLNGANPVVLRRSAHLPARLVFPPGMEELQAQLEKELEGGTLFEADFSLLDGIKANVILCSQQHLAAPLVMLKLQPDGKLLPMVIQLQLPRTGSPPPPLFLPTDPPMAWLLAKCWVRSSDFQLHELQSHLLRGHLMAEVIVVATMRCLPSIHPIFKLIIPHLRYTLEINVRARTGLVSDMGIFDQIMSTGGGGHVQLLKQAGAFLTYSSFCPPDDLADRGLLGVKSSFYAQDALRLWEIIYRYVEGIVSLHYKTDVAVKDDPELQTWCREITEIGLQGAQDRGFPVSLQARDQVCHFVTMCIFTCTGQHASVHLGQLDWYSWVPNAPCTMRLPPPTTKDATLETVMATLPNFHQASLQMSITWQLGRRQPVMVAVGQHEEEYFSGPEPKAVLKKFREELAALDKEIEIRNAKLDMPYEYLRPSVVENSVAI

| SMILES | outcome |
| --- | --- |
| Fc1ccc(CN2CCn3c(nnc3C3CCCNC3)C2)cc1 (stereo not given) | inactive |
| CN1CC(=O)N(C2CCCNC2)Cc2c(NC3CCC3)ncnc21 (stereo not given) | inactive |
| O=Cc1ccc(-c2ccc(O)cc2)cc1 | inactive |
| CN(C)CCC(=O)N1Cc2ccccc2CC2(CCCN(C)C2)C1 (stereo not given) | inactive |
| Cc1cc(C(=O)NC2CC2)c2c(C3CCNCC3)noc2n1 | inactive |
| O=C(O)c1cccc(-c2cnc3ccccc3c2)c1 | inactive |
| O=C(C1CCCC1)N1Cc2ccccc2CC2(CCN(Cc3ccncc3)C2)C1 (stereo not given) | inactive |
| CC(C)OCCCNC(=O)c1cc(C2CC2)nc2onc(C3CCCN3)c12 (stereo not given) | inactive |
| C[S+](=O)([O-])N1Cc2ccccc2CC2(CCN(CC3CCNC3)CC2)C1 (stereo not given) | inactive |
| CN(c1ccccc1)C1CNC1 | inactive |
| CC[C@@H](Nc1ncnc2c1CN(C1CCNCC1)C(=O)CN2C)c1ccccc1 | inactive |
| COc1ccc(-c2nc(C3CC3)nc3c2CN(C(=O)c2ccccc2)CC3)cc1 | inactive |
| O=C(c1ccc(C(F)(F)F)cc1)N1CCC2(CC1)C(=NC1CCCCC1)NC(=O)N2c1cc(F)cc(F)c1 | inactive |
| COc1ccc(N2CC3CCC(C2)N3C(=O)c2ccc3c(c2)OCO3)cc1 | inactive |
| O=C(Nc1ccc(F)cc1)c1c[nH]c2cccnc12 | inactive |
| O=C(O)CCCC(=O)N1Cc2ccccc2CC2(CCCN2Cc2ccccc2)C1 (stereo not given) | inactive |
| CCCN1CCC2(Cc3ccccc3CN(C(=O)Cc3ccc(O)cc3)C2)C1 (stereo not given) | inactive |
| CN1CC(=O)N(C2CCCNCC2)Cc2c(NCCO)ncnc21 (stereo not given) | inactive |
| C[S+](=O)([O-])N1CCC(c2nnc3n2CCNC3)CC1 | inactive |
| O=C(N1CCOCC1)N1CCn2c(nnc2-c2cncc(Br)c2)C1 | inactive |

| SMILES | outcome |
| --- | --- |
| O=c1[nH]c(C2CCCN(Cc3cccc(Cl)c3)C2)nc2ccc(F)cc12 (stereo not given) | inactive |
| CCc1nc2c(c(-c3ccc(OC)cc3)n1)CN([S+](=O)([O-])c1cccc(OC)c1)CC2 | inactive |
| CNCc1ccccc1-c1ccccc1 | inactive |
| CCOCCCNc1ncnc2c1CN(C1CCNCC1)C(=O)CN2C | inactive |
| NCc1cccc(-c2ccsc2)c1 | inactive |
| Fc1ccc(OC2CN(Cc3cccc4ccccc34)C2)cc1F | inactive |
| O=C(N1CCCC1)N1CCn2c(nnc2-c2cncc(Br)c2)C1 | inactive |
| C[S+](=O)([O-])N1CC2(CCN(Cc3ccc(Cl)cc3)C2)Cc2ccccc21 (stereo not given) | inactive |
| O=C1NCc2ccccc2CC12CCCN2Cc1cccc(OC(F)(F)F)c1 (stereo not given) | inactive |
| CN1CC(=O)N(C2CCCNCC2)Cc2c(NCCCO)ncnc21 (stereo not given) | inactive |
| O=c1n(-c2cccc(Cl)c2)nc2n1CCN([S+](=O)([O-])c1cccs1)C2 | inactive |
| O=C1Nc2ccccc2C12CCN(Cc1ccccc1)C2 (stereo not given) | inactive |
| NCCC(=O)N1CCC2(CC1)CN(C(=O)Cc1ccc(Cl)cc1)CCO2 | inactive |
| COc1ccc(CC(=O)N2Cc3ccccc3CC3(CCCN(C)C3)C2)cc1 (stereo not given) | inactive |
| O=c1[nH]c(C2CCCN(Cc3ccc(-c4cc(F)cc(F)c4)cc3)C2)nc2ccc(F)cc12 (stereo not given) | inactive |
| O=[S+]([O-])(c1ccncc1)c1nnn2c1nc(NCc1ccc(F)cc1)c1ccccc12 | inactive |
| COc1cc(CN2CCC3(Cc4ccccc4CNC3=O)C2)cc(OC)c1 (stereo not given) | inactive |
| FC(F)(F)c1ccc(N2C3CCC2CN(Cc2cccc(-c4cccs4)c2)C3)cc1 | inactive |
| O=Cc1ccc(-c2cccc(O)c2)cc1 | inactive |
| CN1CC(=O)N(C2CCCNCC2)Cc2c(NCc3ccc4c(c3)OCO4)ncnc21 (stereo not given) | inactive |
